From PubChem BioAssay
Values joined by “and” are separate entries in the source; they are usually repeats but may differ in a detail not shown here. Equal values may be shown once. Active and inactive are the calls of the source. Rule as the data show it, unless noted: active = inhibition above about 80%; inactive = the rest.

Tests used:
[1] = P. berghei load reduction in hepatocytes – cell-based, HepG2, luciferase luminescence, HepG2 viability, primary screen (AID 624349; in the data active = parasite load remaining mostly below about 12%, no sharp cut-off; inactive = mostly above about 10%;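 also: 100% = mean of DMSO negative control wells on the same plate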); conditions: P. berghei liver stage in HepG2, luciferase luminescence, concentration not given here; parasite load remaining: stronger effect = lower value; viability: measured here: HepG2 viability without parasites
[2] = growth inhibition, single agents and combos, LFS_MB_1R, cell-based, cisplatin or BGB combos, synergistic combos for chromothripsis tumors (AID 1671452); conditions: LFS_MB_1R medulloblastoma cells, stronger effect = higher value;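 also: cells exposed for 96 hours before readout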
[3] = growth inhibition, single agents and combos, CRL2098, cell-based, BGB or cisplatin IC20 combos, synergistic combos for chromothripsis tumors (AID 1671454); conditions: CRL2098 osteosarcoma cells, drug combinations, stronger effect = higher value;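 also: cells exposed for 96 h before readout; 0% = vehicle DMSO and 100% = killing by high DMSO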
[4] = growth inhibition, single agents and combos, HD-MB03, cell-based, BGB or cisplatin IC20 combos, synergistic combos for chromothripsis tumors (AID 1671455; in the data active = inhibition above about 83%;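 also: 0% = vehicle DMSO and 100% = high DMSO as cytotoxic control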); conditions: HD-MB03 medulloblastoma cells, stronger effect = higher value
[5] = growth inhibition, single agents and combos, UWB1.289, cell-based, BGB or cisplatin combos, synergistic combos for chromothripsis tumors (AID 1671456); conditions: UWB1.289 ovarian carcinoma cells, stronger effect = higher value;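 also: cells exposed to compound for four days; 0% = vehicle DMSO and 100% = killing by high DMSO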
[6] = growth inhibition, single agents and combos, LFS_MB_2R, cell-based, cisplatin combos, synergistic combos for chromothripsis tumors (AID 1671457); conditions: LFS_MB_2R medulloblastoma cells, stronger effect = higher value;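 also: cells exposed to compound for four days before readout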
[7] = UWB1.289_BRCA1 ovarian cancer growth, cell-based, BGB or cisplatin combinations (AID 1671459); conditions: UWB1.289 BRCA1 ovarian carcinoma, drug combinations, stronger effect = higher value
[8] = drug combination toxicity in non-malignant astrocytes – cell-based, BGB or cisplatin IC20 combos, cytotoxicity control for chromothriptic childhood tumor combination screen (AID 1671460); conditions: Human astrocytes, viability inhibition, drug combinations, at 0.5 µM, stronger effect = higher value;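 also: cells exposed to compounds for 96 hours before viability readout; 0% = vehicle and 100% = killing control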
[9] = CRL1545 cell growth, single agent and combined, cisplatin and BGB IC20 combos (AID 1671464); conditions: CRL1545 osteosarcoma cells, stronger effect = higher value;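 also: cells exposed to compound for 96 hours before readout; 0% = vehicle DMSO and 100% = high DMSO killing control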
[10] = liver-stage malaria parasite load reduction – cell-based, known kinase inhibitor set, luminescence, hepatoma host viability (AID 624392; call rule not given here;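 also: infected cells incubated roughly two days before readout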); conditions: Plasmodium liver stage in hepatoma cells, luciferase luminescence, concentration not given here; liver cell % of control: measured here: host liver cell viability; parasite % of control: stronger effect = lower value
[11] = target: Mitogen-activated protein kinase 7 (Homo sapiens) (UniProt Q13164); assay: Gal4-ERK5 driven luciferase induction – cell-based, HTS, primary screen (AID 1508626;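 active = luciferase signal above three times the same-plate solvent-only control wells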;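 also: luciferase driven by Gal4-ERK5 fusion binding five Gal4 sites before minimal TATA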); conditions: HeLa Gal4-ERK5 transactivation, 18 h, at 5 µM, stronger effect = higher value
[12] = galactose survival enhancers in mitochondrial complex I cybrids – cell-based, galactose medium, ATP luminescence, primary screen (AID 1645843;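 active = z-score of at least 1.8 in each of two replicates, scored against plate mean and spread of sample wells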;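 also: positive z means more ATP and so rescue of galactose-driven cybrid death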); conditions: complex I mutant cybrid cells, 72 h, stronger effect = higher value
[13] = compounds altering viability of human ES cells (AID 493140; call rule not given here;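 also: cells exposed to compounds for four days before counting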); conditions: human embryonic stem cell survival screen; stronger effect = higher value
[14] = measured here: combination with cisplatin, at 0.5 µM
[15] = measured here: combination with cisplatin, at 5 µM

Mitogen-activated protein kinase 7 (Homo sapiens), sequence (Q13164 whole entry, looked up, the tested form may be a part): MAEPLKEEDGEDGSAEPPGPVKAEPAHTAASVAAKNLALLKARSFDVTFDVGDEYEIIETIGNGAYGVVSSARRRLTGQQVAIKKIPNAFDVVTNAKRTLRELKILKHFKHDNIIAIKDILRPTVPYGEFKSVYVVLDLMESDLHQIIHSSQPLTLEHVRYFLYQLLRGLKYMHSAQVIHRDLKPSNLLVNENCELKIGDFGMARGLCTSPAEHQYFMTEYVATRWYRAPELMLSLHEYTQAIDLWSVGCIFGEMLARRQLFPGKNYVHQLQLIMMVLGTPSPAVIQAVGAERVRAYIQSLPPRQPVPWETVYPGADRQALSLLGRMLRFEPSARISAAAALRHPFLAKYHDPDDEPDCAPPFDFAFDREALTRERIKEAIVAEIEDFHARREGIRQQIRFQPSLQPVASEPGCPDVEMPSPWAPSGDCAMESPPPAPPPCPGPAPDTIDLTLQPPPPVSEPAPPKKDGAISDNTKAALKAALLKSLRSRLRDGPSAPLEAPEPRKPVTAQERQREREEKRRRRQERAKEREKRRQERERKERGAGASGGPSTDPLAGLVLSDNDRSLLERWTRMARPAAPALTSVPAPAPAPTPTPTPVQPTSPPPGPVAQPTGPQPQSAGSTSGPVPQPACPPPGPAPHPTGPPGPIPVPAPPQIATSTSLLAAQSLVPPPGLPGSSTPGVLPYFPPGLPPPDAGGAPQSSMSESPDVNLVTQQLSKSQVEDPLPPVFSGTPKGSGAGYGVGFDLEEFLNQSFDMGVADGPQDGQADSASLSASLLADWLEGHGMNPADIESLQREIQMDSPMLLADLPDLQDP

Cc1ccc([N+](=O)[O-])cc1S(=O)(=O)N(C)/N=C/c1cnc2ccc(Br)cn12
parasite load remaining [1]: 40.5% (inactive) | viability [1]: 60.2% | inhibition ([2]; at 0.5 µM): 82.3% (active) | inhibition ([2]; measured here: combination with BGB IC40, at 0.05 µM): -47.5% | inhibition [2, 14]: 77.8% | inhibition [2, 15]: 97.4% | inhibition ([3]; at 0.5 µM): 89.7% (active) | inhibition ([3]; measured here: combination with BGB at IC20, at 0.5 µM): 91.5% | inhibition ([3]; measured here: combination with cisplatin at IC20, at 0.5 µM): 95.8% | inhibition ([4]; at 0.5 µM): 84.2% (active) | inhibition ([4]; measured here: combo with BGB at IC20, at 0.5 µM): 85% | inhibition ([4]; measured here: combo with cisplatin at IC20, at 0.5 µM): 81.5% | inhibition ([5]; at 0.5 µM): 63.4% (inactive) | inhibition ([5]; measured here: inhibition with BGB combination, at 0.05 µM): -17.5% | inhibition ([5]; measured here: inhibition with cisplatin combination, at 0.05 µM): -14.7% | inhibition ([6]; at 0.5 µM): 63.9% (inactive) | inhibition [6, 14]: 63.1% | inhibition [6, 15]: 90.7% | inhibition ([7]; BGB combination, concentration series, at 5 µM): 89.2% | inhibition ([7]; at 0.5 µM): 73.9% (inactive) | inhibition ([7]; cisplatin combination, concentration series, at 5 µM): 92.4% | inhibition [8]: 83.2% (active) | inhibition ([8]; measured here: combo with BGB IC20): 77.8% | inhibition ([8]; measured here: combo with cisplatin IC20): 81.3% | inhibition ([9]; at 0.5 µM): 96.9% (active) | inhibition ([9]; measured here: with BGB IC20 combination, at 0.5 µM): 98.1% | inhibition ([9]; measured here: with cisplatin IC20 combination, at 0.5 µM): 96.2% | inhibition ([9]; single agent, at 0.05 µM): -27.4% | inhibition ([9]; single agent, at 5 µM): 99.9%

O=C(NCCCNc1nc(Nc2cccc(NC(=O)N3CCCC3)c2)ncc1I)c1cccs1
liver cell % of control [10]: 74.4% and 44.5% and 88.3% | parasite % of control [10]: 0.4% (inactive) and 0.22% (inactive) and 6.81% (inactive)

CC[C@H](/C=C/[C@@H](C)[C@H]1CC[C@H]2[C@@H]3CC=C4C[C@@H](O)CC[C@]4(C)[C@H]3CC[C@]12C)C(C)C
luciferase signal [11]: 52 AU (inactive)

C=C(c1ccc(C(=O)O)cc1)c1cc2c(cc1C)C(C)(C)CCC2(C)C
parasite load remaining [1]: 34.5% (inactive) | viability [1]: 146% | z-score [12]: 0.715 (inactive)

CC[C@H](CO)Nc1nc(NCc2ccccc2)c2ncn(C(C)C)c2n1
survival [13]: 75.1 (inactive) | parasite load remaining [1]: 29.6% (inactive) | viability [1]: 68.3%
